From PubChem BioAssay (NCATS)
Records with an inconclusive call do not appear. The source made the active and inactive calls. Unless noted, the call rests on the fitted dose curve; in most records, active means well fitted curve in the direction sought with a large enough effect; inconclusive means small, poorly fitted or top-dose-only effect, or another doubt; inactive means no such curve, though single readings can be large; an effect the other way counts as inactive or inconclusive.

molecular target: Mitogen-activated protein kinase 10 (Mus musculus) (UniProt Q61831); test: JNK3 AlphaScreen Assay (AID 530; active means well fitted curve in either direction with a large enough effect, not every such curve was filed as active;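 further: kinase came from lysate of stimulated human HepG2 cells; signal reports phosphorylation of biotinylated GST-cJun 1-79 at Ser73 with 10 µM ATP; on the % scale 0 is the no-effect control and ±100 the full control effect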); settings: JNK3 lysate, c-Jun phosphorylation; series mostly up to 57.1 µM; activity change, negative = inhibition: at the top concentration
Summary of the method: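 Biotinylated GST-cJun(1-79) served as substrate for JNK3 in HepG2 lysates stimulated with IL-1beta and TNF-alpha. ATP was 10 uM final, pH 7.6. Ser73 phosphorylation was quantified by AlphaScreen (680 nm excitation).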

Activity change, negative = inhibition, inactive:
COC(=O)[C@@H]1C[C@H]1[C@@H](NS(=O)(=O)c1ccc2ccccc2c1)c1ccccc1 11.8%
CCC/C=C(\CCC)C(NC(=O)OCC(C)C)c1ccccc1 (stereo unspecified) 6.03%
COC(=O)[C@@]1(Cc2ccc(OC)cc2)[C@H]2c3cc(C(=O)N4CCCC4)n(Cc4ccc(OC)c(OC)c4)c3C[C@H]2CN1C(=O)c1ccccc1 -18.6%
Cc1cc(CNC(=O)[C@H](C)[C@@H]2C[C@@]2(C)[C@@H](NC(=O)OCc2ccccc2)c2ccccc2)nn1C 2.17%
COc1ccc(CNC(=O)[C@H](C)[C@@H]2C[C@@]2(C)[C@@H](NC(=O)OCc2ccccc2)c2ccccc2)cc1OC -8.28%
COC(=O)[C@@]1(Cc2ccccc2)[C@H]2c3cc(C(=O)N(C)C)n(CCSCCO)c3C[C@H]2CN1C(=O)c1ccccc1 -5.7%
COC(=O)[C@@]1(Cc2ccc(OC)cc2)[C@H]2c3cc(C(=O)N(C)C)n(CCO)c3C[C@H]2CN1C(=O)c1ccccc1 -4.08%
CCCC[C@@H]1C[C@H]1C(NC(=O)c1ccccc1)c1ccc(C(=O)OC)cc1 (stereo partly specified) 6.87%
COC(=O)[C@@]1(Cc2ccc(OC)cc2)[C@H]2c3cc(C(=O)N4CCCC4)n(Cc4cc(F)c(F)c(F)c4)c3C[C@H]2CN1C(=O)c1ccccc1 -25.8%
COC(=O)[C@@]1(Cc2ccc(OC)cc2)[C@H]2c3cc(C(=O)N4CCCC4)n(CCN4CCOCC4)c3C[C@H]2CN1C(=O)c1ccccc1 -6.61%
COC(=O)[C@@]1(Cc2ccc(OC)cc2)[C@H]2c3cc(C(=O)N(C)C)n(Cc4cc(F)c(F)c(F)c4)c3C[C@H]2CN1C(=O)c1ccccc1 -27.1%
CNC(=O)[C@@H]1C[C@H]1[C@@H](NC(=O)CNC(=O)OCc1ccccc1)c1ccccc1 17.5%
O=C(NCC1CC1)[C@@H]1C[C@H]1[C@@H](NP(=O)(c1ccccc1)c1ccccc1)c1ccccc1 0.38%

molecular target: Cytochrome P450 3A4 (Homo sapiens) (UniProt P08684); test: qHTS Assay for Inhibitors and Substrates of Cytochrome P450 3A4 (AID 884); settings: recombinant CYP3A4, Luciferin-PPXE luminescence; series mostly up to 57.1 µM; activity change, negative = inhibition: at the top concentration; further: on the % scale 0 is the no-effect control and ±100 the full control effect; nearly all actives have a fitted effect of over 50% in size
Summary of the method: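 Luminescent readout of luciferin produced by CYP3A4 (20 nM) dealkylation of Luciferin-PPXE, 25 uM (its KM). NADPH-driven reaction ran 60 min at RT after 10 min compound preincubation; data scaled to 57 uM ketoconazole as 100% inhibition.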

Cytochrome P450 3A4 (Homo sapiens), sequence (P08684 whole entry, looked up): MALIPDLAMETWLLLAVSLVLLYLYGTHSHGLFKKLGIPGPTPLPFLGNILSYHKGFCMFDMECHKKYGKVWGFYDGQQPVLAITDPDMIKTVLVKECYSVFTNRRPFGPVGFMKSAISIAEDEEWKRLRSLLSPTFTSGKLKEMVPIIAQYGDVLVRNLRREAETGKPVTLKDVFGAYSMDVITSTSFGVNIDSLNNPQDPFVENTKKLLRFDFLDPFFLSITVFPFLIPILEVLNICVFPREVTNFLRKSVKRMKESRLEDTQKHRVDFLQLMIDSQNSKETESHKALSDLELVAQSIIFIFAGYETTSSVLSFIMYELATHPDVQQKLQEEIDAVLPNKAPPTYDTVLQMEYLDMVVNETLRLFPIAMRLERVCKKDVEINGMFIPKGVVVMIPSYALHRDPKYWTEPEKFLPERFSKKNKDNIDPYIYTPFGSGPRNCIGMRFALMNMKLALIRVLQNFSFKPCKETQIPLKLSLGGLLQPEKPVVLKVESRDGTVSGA

Activity change, negative = inhibition, inactive:
C[C@]12CCC(=O)C=C1CCC1C2C(O)C[C@]2(C)C1CC[C@]2(O)C(=O)COC(=O)CCC(=O)O (stereo partly specified) -4.72%
C=C1c2cccc(O)c2C(O)=C2C(=O)[C@]3(O)C(O)=C(C(N)=O)C(=O)C(N(C)C)C3C(O)C12 (stereo partly specified) -8.36%
CC1CC[C@@]23CCC4(C)[C@@]5(C)CCC6C(C)(C)C(=O)CC[C@@]6(C)C5C=C[C@@]4(OC2=O)C3C1C (stereo partly specified) -27.2%
O=C(O)/C=C/C=C/c1ccccc1 -15.2%
NC(=O)c1ccc[n+]([C@@H]2OC(COP(=O)([O-])OP(=O)(O)OCC3OC(n4cnc5c(N)ncnc54)C(O)C3O)C(O)C2O)c1 (stereo partly specified) -3.03%
NC1C(O)OC(CO)[C@@H](O)[C@@H]1O[C@H]1O[C@@H](C(=O)O)C(O)C(O)C1O (stereo partly specified) -2.83%
C=C1C(=O)C23C(O)C1CCC2[C@]12COC3(O)C(O)C1C(C)(C)CC[C@H]2O (stereo partly specified) -10.3%

molecular target: Cytochrome P450 3A4 (Homo sapiens) (UniProt P08684); test: qHTS Assay for Activators of Cytochrome P450 3A4 (AID 885); settings: recombinant CYP3A4, Luciferin-PPXE luminescence, 60 min; series mostly up to 57.1 µM; activity change, positive = activation: at the top concentration; further: nearly all actives have a fitted effect of over 65% in size
Summary of the method: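 Activators are scored by enhanced luminescence from CYP3A4 conversion of luciferin-PPXE (25uM, equal to KM) to luciferin, after 60 min at RT with an NADPH-regenerating system.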

Activity change, positive = activation, inactive:
COC1=CC(=O)C=C(OC)C1=O -49.5%
COc1ccc(-c2coc3cc(OC)cc(OC)c3c2=O)cc1 -34.1%
CC1CC2C(C(O)C[C@]3(C)C2CC[C@]3(O)C(=O)CO)[C@]2(C)C=CC(=O)C=C12 (stereo partly specified) -44.8%
C=C1C(=O)OC2C1CC/C(C)=C/CCC1(C)OC21 (stereo unspecified) -52.4%
COc1cc(OC)c2c(=O)c(-c3ccccc3)c(C)oc2c1OC -30.3%
CS(C)(=O)=O -44.4%
Cc1cc(=O)oc2cc(O)c(O)cc12 -34.2%
COc1ccc(-c2c(O)c3c(OC)c4c(cc3oc2=O)OC(C)(C)CC4)cc1 -59.1%
Oc1ccc2c(c1)OCC1c3cc4c(cc3OC21)OCO4 (stereo unspecified) -54%
O=c1c2cc(O)c(O)cc2oc2cc(O)c(C3OC(CO)C(O)C(O)C3O)c(O)c12 (stereo unspecified) -34.6%
COc1cc2c(cc1OC)C(=O)OC2 -32.1%
Cc1cc(O)cc(=O)o1 -32.2%
COc1ccc(-c2cc(=O)c3cc(OC)ccc3o2)cc1 -40.5%
COC(=O)CC1[C@@]2(C)C[C@@]34OC5(C)OC6(CC[C@@]7(C)C(c8ccoc8)OC(=O)C(C(C)=O)C7[C@]6(O5)C(O)[C@@]3(O)C2O)[C@]14C (stereo partly specified) -63.2%

test system: not listed separately; test: Confirmation and Secondary Assay for Modulators of Hemoglobin Beta Chain Splicing at IVS2 654 locus (AID 910); settings: HeLa EGFP-654 splicing reporter, GFP fluorescence, 48 h; series mostly up to 46.1 µM; activation (splicing correction): at the top concentration;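 further: per-well total GFP intensity by laser scanning cytometry after 2-day treatment; % of control where 0% means no effect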
Summary of the method: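 HeLa cells stably carrying EGFP interrupted by mutant beta-globin IVS2-654 intron (CMV-driven) were treated with compound for 2 days at 37C; corrected splicing was scored as total peak GFP intensity per well (488 nm excitation, 500-520 nm emission).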

Activation (splicing correction), inactive:
CNC1C(O)C(O[C@H]2C(O)[C@@H](OC3OC(CN)=CCC3N)[C@H](N)C[C@@H]2N)OC[C@]1(C)O (stereo partly specified) 3.3%
COC1=CC(=O)C=C(OC)C1=O 7.82%
COc1ccc(-c2coc3cc(OC)cc(OC)c3c2=O)cc1 2.56% [at 38.3 µM]
COc1ccc2c3c1OC1CC(O)C=C[C@@]31CCN(C)C2 (stereo partly specified) 7.17%
COc1cc(OC)c2c(=O)c(-c3ccccc3)c(C)oc2c1OC 2.45% [at 38.3 µM]
NC(N)=Nc1nc(CSCC/C(N)=N\S(N)(=O)=O)cs1 3.48%
CS(C)(=O)=O 7.24%
CNCC(O)c1cccc(O)c1 (stereo unspecified) 10.4%
Cc1cc(=O)oc2cc(O)c(O)cc12 2.93% [at 38.3 µM]
COc1ccc(-c2c(O)c3c(OC)c4c(cc3oc2=O)OC(C)(C)CC4)cc1 -1.72% [at 38.3 µM]
Oc1ccc2c(c1)OCC1c3cc4c(cc3OC21)OCO4 (stereo unspecified) 0.832%
O=c1c2cc(O)c(O)cc2oc2cc(O)c(C3OC(CO)C(O)C(O)C3O)c(O)c12 (stereo unspecified) 13.1%
Cc1nnc(SCC2=C(C(=O)O)N3C(=O)C(NC(=O)Cn4cnnn4)[C@@H]3SC2)s1 (stereo partly specified) 9.67%
COc1cc2c(cc1OC)C(=O)OC2 -2.1% [at 38.3 µM]
Cc1cc(O)cc(=O)o1 -1.73%
COc1ccc(-c2cc(=O)c3cc(OC)ccc3o2)cc1 1.4% [at 38.3 µM]
COC(=O)CC1[C@@]2(C)C[C@@]34OC5(C)OC6(CC[C@@]7(C)C(c8ccoc8)OC(=O)C(C(C)=O)C7[C@]6(O5)C(O)[C@@]3(O)C2O)[C@]14C (stereo partly specified) 2.43% [at 38.3 µM]
